Paper PMC4336329 (PLoS ONE, 2015)
Screen size: about 310,000 compounds; about 14,000 (4.5%) showed an effect of 50% or more. Effects have a minus sign here. Many of the other results were omitted from the sample, so strong results are more common in it than they were.

Biological target: human ether-à-go-go-related gene (hERG) potassium channel (human, UniProt Q12809)
Experiment: primary screen, population patch clamp on CHO cells stably expressing hERG; higher = less effect of the substance
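Also: peak tail current of the secondary pulse compared with the same well before compound.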

Chain of human ether-à-go-go-related gene (hERG) potassium channel (Q12809 whole entry, looked up): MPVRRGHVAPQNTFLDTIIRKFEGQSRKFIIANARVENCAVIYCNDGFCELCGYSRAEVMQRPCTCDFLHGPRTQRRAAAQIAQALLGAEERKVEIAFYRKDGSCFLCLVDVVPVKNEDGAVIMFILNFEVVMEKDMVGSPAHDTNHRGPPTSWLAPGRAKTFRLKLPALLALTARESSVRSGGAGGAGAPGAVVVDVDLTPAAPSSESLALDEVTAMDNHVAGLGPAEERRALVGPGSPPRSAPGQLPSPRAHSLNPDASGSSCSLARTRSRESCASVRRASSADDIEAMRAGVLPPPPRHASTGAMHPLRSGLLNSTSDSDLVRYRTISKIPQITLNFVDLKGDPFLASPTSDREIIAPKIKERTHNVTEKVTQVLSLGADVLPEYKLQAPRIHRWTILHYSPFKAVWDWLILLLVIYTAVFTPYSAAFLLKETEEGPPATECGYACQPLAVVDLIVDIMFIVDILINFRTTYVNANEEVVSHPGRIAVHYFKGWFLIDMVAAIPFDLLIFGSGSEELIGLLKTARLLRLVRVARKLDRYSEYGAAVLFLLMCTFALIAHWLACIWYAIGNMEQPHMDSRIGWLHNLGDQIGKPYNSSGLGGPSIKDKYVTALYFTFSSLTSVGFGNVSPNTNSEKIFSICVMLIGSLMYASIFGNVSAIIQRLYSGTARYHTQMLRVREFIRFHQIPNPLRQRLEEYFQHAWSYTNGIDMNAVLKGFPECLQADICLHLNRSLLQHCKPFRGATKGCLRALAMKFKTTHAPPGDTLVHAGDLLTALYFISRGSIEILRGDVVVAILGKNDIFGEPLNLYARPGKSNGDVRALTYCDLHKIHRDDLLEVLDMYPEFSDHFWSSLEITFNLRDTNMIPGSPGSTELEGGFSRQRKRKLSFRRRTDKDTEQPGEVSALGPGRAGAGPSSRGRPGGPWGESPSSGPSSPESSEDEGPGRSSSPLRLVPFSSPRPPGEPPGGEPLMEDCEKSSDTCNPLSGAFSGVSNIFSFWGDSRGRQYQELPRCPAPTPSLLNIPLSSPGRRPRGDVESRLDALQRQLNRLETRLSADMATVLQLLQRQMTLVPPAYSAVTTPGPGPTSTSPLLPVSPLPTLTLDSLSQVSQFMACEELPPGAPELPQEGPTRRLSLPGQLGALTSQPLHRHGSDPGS

Row | SMILES | hERG current change (%, negative = inhibition) at 10uM [%]
1 | CCN(CC)S(=O)(=O)c1ccc(NC2c3ccccc3C(=O)N2CCN2CCOCC2)cc1 (stereo not shown) | -37
2 | COc1ccc(-c2cc(C)no2)cc1S(=O)(=O)N(C)c1ccc(C)c(C)c1 | -1.83
3 | Cc1cc(Nc2ccc(C(=O)N3CCCCC3)cc2)c2cccc(C)c2n1 | -23.5
4 | COc1ccc(C(C#N)C2(C)OCCO2)cc1OC (stereo not shown) | -4.08
5 | O=C(NC1CCCC1)C(c1ccncc1)N(Cc1ccco1)C(=O)c1ccc(-c2ccccc2)[nH]1 (stereo not shown) | 1.38
6 | S=C(NC1CCCCC1)N1CCN(C/C=C/c2ccccc2)CC1 | -21.8
7 | CC(C)Cc1ccc(CN2CCCC(NC(=O)CSc3nncn3C)C2)cc1 (stereo not shown) | -23.7
8 | Cc1ccc2[nH]c3c(NCCCN4CCCC4=O)ncnc3c2c1 | -13.7
9 | COC(=O)c1ccccc1NC(=O)c1ccc(NS(C)(=O)=O)cc1 | -36.1
10 | O=c1c2ccccc2nc(-c2ccccc2)n1-c1ccccc1O | 16.1
11 | COc1cccc(C(=O)N(C)CC2CCN(CCc3cccc(C(F)(F)F)c3)CC2)c1 | -70.8
12 | CCCNS(=O)(=O)c1ccc(CCC(=O)N2CCOCC2)cc1 | 3.77
13 | CCC(=O)c1ccc(OCC(O)CN2CCc3ccccc3C2)cc1.Cl (stereo not shown) | -63.7
14 | O=S(=O)(c1ccc2ccccc2c1)N1CCN=C1SCc1cccnc1 | -43.9
15 | CCCc1nc(SCc2ccccc2Cl)n[nH]1 | 10.7
16 | CCC(C)[C@H](NC(=O)NC1CCCc2ccccc21)C(=O)O (stereo partly shown) | 20.6
17 | Cc1ccc(S(=O)(=O)NCC(=O)N(CC(=O)NCc2ccco2)Cc2ccccc2)cc1 | -10.2
18 | CCC(=O)c1ccccc1OCCN1CCN(Cc2ccccc2)CC1.O=C(O)C(=O)O | -59.1
19 | CCS(=O)(=O)NCc1csc(-c2ccccc2)n1 | 18
20 | Cc1ccc(-c2nn3c(C)nnc3s2)cc1NC(=O)COc1ccc(Cl)cc1 | -70.6
21 | CCOC(=O)c1c(N)n(Cc2ccccc2)c2nc3ccccc3nc12 | -29.6
22 | Fc1ccc(NC(=S)Nc2cccnc2)c(F)c1F | 20.1

Row | SMILES | hERG current change (%, negative = inhibition) at 10uM [%]
23 | CC(C)(C)c1nc(S(=O)(=O)c2ccc(Cl)cc2)c(N2CCOCC2)o1 | -14.2
24 | CCCCC(=O)Nc1ccc(C(=O)NNC(=O)CCCOc2ccc(Cl)cc2Cl)cc1 | 7.25
25 | CCn1c(SCc2ccc(C#N)cc2)nnc1-c1ccc(S(=O)(=O)N2CCCCC2)cc1 | -70.7
26 | Cc1ccc(C(=O)NCC(=O)OCCCn2c(=O)[nH]c3ccccc32)cc1 | -14.8
27 | CC(C)CCOP(=O)(c1ccc(N(C)C)cc1)C(O)c1ccc(C(C)C)cc1 (stereo not shown) | 11.7
28 | OCc1ccccc1CN1CCCCCC1 | -9.62
29 | COc1cnc(-c2ccccn2)nc1N(C)c1ccccc1 | 14.2
30 | Cc1ccn2c(=O)nc(SCC(=O)N3CCC(Cc4ccccc4)CC3)nc2c1 | -55.6
31 | COc1ccc([C@H]2[C@@H](C#N)[C@H](C#N)N3CCCN23)cc1 | 14.2
32 | CN(Cc1ccccc1)C(=O)c1ccc2c(c1)OCCO2 | 5.55
33 | CCC(C)NC(=O)c1cn(CCOC)c(=O)c2c1c1ccccc1n2C (stereo not shown) | 20.4
34 | Cc1csc(NC(=O)CN2CCCCCC2)n1.O=C(O)C(=O)O | 14.3
35 | Cn1c(SCc2ccccc2C#N)nnc1-c1ccncc1 | 7.11
36 | COc1cc(CN(C)Cc2nc3cc(C(F)(F)F)ccc3c(=O)[nH]2)ccc1OC(F)F | -66.5
37 | COC(=O)c1ccc(NC(=O)c2ccc3c(c2)C(=O)N(Cc2cccnc2)C3=O)cc1 | -23.2
38 | Cc1nnc(SCC(=O)N2CCCC2)n(N)c1=O | 14.1
39 | Fc1ccc2[nH]c3c(NCCN4CCOCC4)ncnc3c2c1 | -16.8
40 | CCN(CC)CCOc1nc(C)nc2c1oc1ccccc12.Cl | -64.6
41 | CCCOc1ccc(/C=N/NC(=S)Nc2ccccc2[N+](=O)[O-])c(O)c1 | 24.3
42 | O=C(NCc1ccc(F)cc1)C(c1ccc(F)cc1)N(C(=O)c1csnn1)C1CC1 (stereo not shown) | 9.3
43 | COc1ccc(C2=NOC(Cn3nc(C(=O)NCC4CC4)cc3-c3ccccc3)C2)cc1 (stereo not shown) | -65
44 | CCCc1ccc2oc(C(=O)N(C)CCn3ccnc3C)c(C)c2c1 | -61.4

Row | SMILES | hERG current change (%, negative = inhibition) at 10uM [%]
45 | CCN1C(=O)C(=Cc2ccc(C)s2)C(=O)N(CC)C1=S | 5.09
46 | O=C(O)/C=C\C(=O)O.c1ccc(Sc2ccccc2CN2CCCC2)cc1 | -50.7
47 | CC(C)n1cc(CN2CCC(n3nccc3NC(=O)Cc3ccccc3)CC2)cn1 | 7.82
48 | CC(=O)N(CCS(=O)(=O)c1ccc(Cl)cc1)Cc1cccs1 | -0.348
49 | COc1ccccc1CCN1CCCC(CN(C)C(=O)c2ccco2)C1 (stereo not shown) | -68.9
50 | CCn1cc(C(=O)NCc2ccc3c(c2)OCO3)c(=O)c2cc(F)c(N3CCN(C(=O)c4ccco4)CC3)cc21 | -1.93
51 | CN(CC(=O)Nc1cccc(F)c1)C(=O)c1cn2ccccc2n1 | -5
52 | CC(=O)N(c1ccccc1)C1SC(=O)N(c2ccccc2)C1=O (stereo not shown) | 13.9
53 | O=C(CNS(=O)(=O)c1ccc(F)cc1)N1CCCC1 | 12
54 | CSCCC(NC(=O)c1ccccc1)C(=O)N(C)CC(=O)Nc1ccc(N2CCOCC2)cc1 (stereo not shown) | 5.72
55 | C/C(=N\NC(=O)Cn1nc(C)c([N+](=O)[O-])c1C)c1ccco1 | 26
56 | Cc1cc(Cl)ccc1Oc1ncnc2oc(-c3ccccc3)cc12 | -0.172
57 | C[C@]12C=CC(=O)C=C1CC[C@H]1[C@@H]3C[C@@H](O)[C@](O)(C(=O)CO)[C@@]3(C)C[C@H](O)[C@@]12F | 6.23
58 | OC(c1ccccc1)(c1ccccc1)C1CCN(C(=S)NCCc2ccccc2)CC1 | 16.3
59 | Cl.Fc1ccc(COc2ccccc2CNCc2ccncc2)cc1 | -32.6
60 | CCOC(=O)C1CCN(CCC(=O)Nc2ccc(Br)cc2)CC1 | -63.5
61 | CC(=O)c1cccc(NC(=S)NC(=O)c2ccc(C)cc2)c1 | 22.4
62 | CCOc1ccc(N(C(=O)c2cnccn2)C(C(=O)NC2CCCCC2)c2ccc(O)cc2)cc1 (stereo not shown) | 10.4
63 | CCOc1cccc(CNCCNC(=O)c2nonc2N)c1.Cl | -7.85
64 | Cc1cccc(C)c1OP(N)(=O)Oc1c(C)cccc1C | 11
65 | O=C1CC2(CCN(C(=O)c3ccccc3[N+](=O)[O-])CC2)Oc2ccccc21 | -62
66 | Cc1cc(C(=O)Nc2ccccc2N2CCOCC2)c2ccccc2n1 | -15.5

Row | SMILES | hERG current change (%, negative = inhibition) at 10uM [%]
67 | O=S(=O)(Oc1ccccc1C(=S)N1CCOCC1)c1ccc(Cl)cc1 | 3.56
68 | Cc1cc(C)c(OCC(O)CN2CCN(C(=O)c3ccccc3)CC2)c(C)c1.O=C(O)C(=O)O (stereo not shown) | -46.4
69 | O=C(NC1CCCC1)C(c1cc2c(cc1[N+](=O)[O-])OCO2)N1CCCC1 (stereo not shown) | 20.6
70 | O=C(O)c1cncc(C#Cc2ccccc2)c1 | 1.39
71 | Cc1cc(C)n2nc(C(=O)OCC(=O)Nc3ccc4c(c3)OCO4)nc2n1 | -1.59
72 | Cn1c(=O)c2c(ncn2CC(=O)N2CCN(c3ccc(F)cc3)CC2)n(C)c1=O | -23.4
73 | CCCCCN(C(=O)CN1CCC(Cc2ccccc2)CC1)c1c(N)n(CCCC)c(=O)[nH]c1=O | -48.1
74 | CC1CCCN(CCC(=O)Nc2ccc3c(c2)CCC3)C1.Cl (stereo not shown) | -33.5
75 | N#Cc1ccsc1NC(=O)CN1CCCCC1 | -5.6
76 | COC(=O)Cn1cnc2c(C#N)c3n(c2c1=O)CCCCC3 | -8.01
77 | O=C(/C=C/c1ccco1)NCC1COc2ccccc2O1 (stereo not shown) | -0.808
78 | CCCCC(=O)N1CCN(c2nc3ccc(Cl)cc3s2)CC1 | -71.1
79 | CCOC(=O)C1CCN(C(=O)Nc2ccc3c(c2)nc(C)n3C)CC1 | 0.694
80 | COc1ccc(S(=O)(=O)N2CCN(C(c3ccccc3)c3ccccc3)CC2)cc1NC(C)=O | 21.2
81 | CCOc1ccccc1C(=O)NC1CCN(Cc2ccccc2)CC1 | -46.6
82 | CCS(=O)(=O)N1CCC(C(=O)NCCCN2CCC(Cc3ccccc3)CC2)CC1 | -65.5
83 | CC(CCc1ccccc1)NCc1cccc2ccccc12.O=C(O)C(=O)O (stereo not shown) | -60.9
84 | COc1ccc(Nc2nnc(Cc3ccccc3)c(=O)[nH]2)c(OC)c1 | 3.85
85 | O=C(Nc1ccc(Cl)cc1)N(Cc1cccs1)Cc1cccs1 | 0.899
